# Inconclusive results are not listed. A call without a number means that no potency is given here. Activity calls are given as the source filed them. Unless noted, calls come from the whole dose curve; as a rule, active = well fitted curve in the direction sought with a large enough effect; inconclusive = small, poorly fitted or top-dose-only effect, or another doubt; inactive = no such curve, though single readings can be large; an effect the other way counts as inactive or inconclusive.
# Assays:
# [1] = NS1 protein of Zika virus - qHTS assay to identify small molecule inhibitors in human HEK 293 cells (AID 1347053); conditions: HEK293 ZIKV MR766 infection, NS1 TR-FRET, 24 h; series mostly up to 46.1 µM; note: nearly all actives have a fitted effect of over 55% in size
# Method in brief: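 HEK 293 cells, seeded 20 h at 37 C, were pretreated with compound 1 h, then infected with ZIKV MR766 (MOI = 0.5) for 24 h. NS1 was read by TR-FRET with two anti-NS1 antibodies, normalized to uninfected and infected wells.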
# [2] = qHTS of pediatric cancer cell lines to identify multiple opportunities for drug repurposing: Primary screen for DAOY cells (AID 1347090); conditions: DAOY medulloblastoma viability, CellTiter-Glo luminescence, 48 h; series mostly up to 46 µM; note: nearly all actives have a fitted effect of over 55% in size; note: potency is the fitted concentration of half-maximal effect
# Method in brief: (§1)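 Viability measured as metabolically active cells via CellTiter-Glo luminescence following 48 hours of compound exposure, 11-point dilutions in confirmatory testing. 500-1,000 cells/well plated 5 hours before dosing; controls were DMSO and 2.3 µM bortezomib.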
# [3] = qHTS of pediatric cancer cell lines to identify multiple opportunities for drug repurposing: Primary screen for SJ-GBM2 cells (AID 1347091); conditions: SJ-GBM2 viability, CellTiter-Glo luminescence, 48 h; series mostly up to 46 µM; note: potency is the fitted concentration of half-maximal effect
# Method in brief: as §1
# [4] = qHTS of pediatric cancer cell lines to identify multiple opportunities for drug repurposing: Primary screen for A673 cells (AID 1347092); conditions: A673 Ewing sarcoma viability, CellTiter-Glo ATP luminescence, 48 h; series mostly up to 46 µM; note: nearly all actives have a fitted effect of over 45% in size; note: potency is the fitted concentration of half-maximal effect
# Method in brief: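 A673 cells (500-1,000 cells/well) were treated 48 hours at 37 degrees C with compounds at 11-point (0.78 nM to 46 µM) or 8-point (0.59 nM to 46 µM) dilutions. Viability read by CellTiter-Glo luminescence; concentration-response curves fitted.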
# [5] = qHTS of pediatric cancer cell lines to identify multiple opportunities for drug repurposing: Primary screen for BT-37 cells (AID 1347094); conditions: BT-37 viability, CellTiter-Glo luminescence, 48 h; series mostly up to 57.3 µM; note: potency is the fitted concentration of half-maximal effect
# Method in brief: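 Primary screen of approved and investigational compounds on cells in growth media at 37 degrees C, 5% CO2. MIPE set at 11-point and NPC set at 8-point dilutions; viability scored by ATP-based luminescence at 48 hours.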
# [6] = qHTS of pediatric cancer cell lines to identify multiple opportunities for drug repurposing: Primary screen for TC32 cells (AID 1347089); conditions: TC32 Ewing sarcoma viability, CellTiter-Glo luminescence, 48 h; series mostly up to 45.8 µM; note: nearly all actives have a fitted effect of over 60% in size; note: potency is the fitted concentration of half-maximal effect
# Method in brief: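 TC32 cells, 500-1,000/well in growth medium, compound-treated 48 h at 37 °C; viability from CellTiter-Glo luminescence. Primary screen: MIPE 11-point (0.78 nM–46 µM final), NPC 8-point (0.59 nM–46 µM final); confirmatory at 11-point dilutions.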
# [7] = qHTS of pediatric cancer cell lines to identify multiple opportunities for drug repurposing: Primary screen for SK-N-MC cells (AID 1347093); conditions: SK-N-MC viability, CellTiter-Glo luminescence, 48 h; series mostly up to 46 µM; note: potency is the fitted concentration of half-maximal effect
# Method in brief: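 Metabolically active cells were quantified by ATP-dependent luminescence (CellTiter-Glo, 15 min at room temperature) following 48 h treatment. Cells had been plated at 500-1,000 per well and settled for 5 h beforehand.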
# [8] = molecular target: T1, Tyrosine-protein phosphatase non-receptor type substrate 1 (Homo sapiens) + Leukocyte surface antigen CD47 (Homo sapiens) (UniProt P78324+Q08722); assay: CD47-SIRPalpha protein protein interaction - HTRF assay qHTS validation (AID 1347058; active = well fitted curve in the direction sought with a large enough effect in the signal ratio, not every such curve was filed as active; the % refers to the signal ratio;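 note: recombinant soluble extracellular CD47 with His tag and biotinylated SIRPalpha domains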); conditions: TR-FRET HTRF CD47-His / biotin-SIRPalpha binding, ratio 665/615; series mostly up to 38.3 µM
# Method in brief: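 TR-FRET read (Ch1/Ch2 ratio) of soluble extracellular CD47 and Avi-biotinylated SIRPalpha domains in PBS pH 7.4 with 0.05% IGEPAL; 7-point compound titration. Sequential 30 min room-temperature steps; non-biotinylated SIRPalpha as control inhibitor.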
# [9] = molecular target: T1, Tyrosine-protein phosphatase non-receptor type substrate 1 (Homo sapiens) + Leukocyte surface antigen CD47 (Homo sapiens); assay: CD47-SIRPalpha protein protein interaction - Alpha assay qHTS validation (AID 1347059); conditions: AlphaScreen CD47-His/biotin-SIRPalpha binding, LOPAC; series mostly up to 38.3 µM;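 note: bead proximity luminescence from CD47 binding SIRPalpha after compound preincubation with SIRPalpha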
# Method in brief: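 Biotinylated Avi-tagged SIRPalpha (25 nM) preincubated 30 min with compound, then His-tagged CD47 (12.5 nM) added 30 min; AlphaScreen with Ni-NTA acceptor and streptavidin donor beads. PBS pH 7.4, 0.05% IGEPAL, room temperature; 7-point titrations.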
# [10] = molecular target: Parathyroid hormone/parathyroid hormone-related peptide receptor (Homo sapiens) (UniProt Q03431); assay: qHTS for PTHR1 Agonists: Optimization Screen against the NCGC LOPAC library (AID 1347079); conditions: HEK293 GP2 PTHR1 GloSensor cAMP luminescence, 1 h; series mostly up to 57.1 µM;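 note: GloSensor cAMP luminescence in HEK-293 GP2 cells expressing human PTHR1 with IBMX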
# Method in brief: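 Agonist readout: GloSensor cAMP luminescence, read after 15 min at room temperature. HEK-293-derived GP2 line carries PTHR1; compounds tested as a titration for 1 hr at 37C in presence of IBMX. M-PTH (1-15) served as control.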
# [11] = molecular target: T1, Tyrosine-protein phosphatase non-receptor type substrate 1 (Homo sapiens) + Leukocyte surface antigen CD47 (Homo sapiens); assay: CD47-SIRPalpha protein protein interaction - LANCE assay qHTS validation (AID 1347057; active = well fitted curve in the direction sought with a large enough effect in the signal ratio, with a control signal flat, not every such curve was filed as active; the % refers to the signal ratio); conditions: Recombinant CD47-His / biotin-SIRPalpha, TR-FRET ratio; series mostly up to 38.3 µM
# Method in brief: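 First, His-tagged CD47 and Eu-labelled anti-His antibody met the compound for 30 min; next, site-specifically biotinylated SIRPalpha was added for 30 min; finally streptavidin-APC was added before reading the TR-FRET ratio.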
# T1 sequence (P78324 whole entry, looked up, the tested form may be a part): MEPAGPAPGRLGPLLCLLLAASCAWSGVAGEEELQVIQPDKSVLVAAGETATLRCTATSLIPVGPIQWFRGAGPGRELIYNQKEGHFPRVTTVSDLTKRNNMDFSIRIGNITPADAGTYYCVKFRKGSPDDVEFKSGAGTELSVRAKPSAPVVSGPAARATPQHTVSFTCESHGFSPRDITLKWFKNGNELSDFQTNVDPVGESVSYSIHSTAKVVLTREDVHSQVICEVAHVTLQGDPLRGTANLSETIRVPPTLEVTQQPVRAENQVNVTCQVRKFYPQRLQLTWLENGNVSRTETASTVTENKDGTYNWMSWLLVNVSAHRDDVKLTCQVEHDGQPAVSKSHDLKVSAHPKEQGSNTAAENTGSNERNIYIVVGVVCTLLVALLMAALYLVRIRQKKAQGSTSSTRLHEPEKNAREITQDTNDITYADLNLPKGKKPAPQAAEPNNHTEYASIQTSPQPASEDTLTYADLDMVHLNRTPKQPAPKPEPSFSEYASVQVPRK
# T1 sequence (Q08722 whole entry, looked up, the tested form may be a part): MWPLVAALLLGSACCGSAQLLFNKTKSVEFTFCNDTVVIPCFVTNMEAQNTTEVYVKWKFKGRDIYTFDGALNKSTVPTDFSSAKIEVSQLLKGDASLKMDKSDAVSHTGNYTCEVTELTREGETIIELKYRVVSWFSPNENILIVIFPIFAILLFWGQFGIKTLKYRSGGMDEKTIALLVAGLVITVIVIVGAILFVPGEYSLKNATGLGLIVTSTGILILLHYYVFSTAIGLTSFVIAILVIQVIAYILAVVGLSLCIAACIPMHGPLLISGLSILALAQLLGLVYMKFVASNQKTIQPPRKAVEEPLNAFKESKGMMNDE
# Sequence of Parathyroid hormone/parathyroid hormone-related peptide receptor (Homo sapiens) (Q03431 whole entry, looked up): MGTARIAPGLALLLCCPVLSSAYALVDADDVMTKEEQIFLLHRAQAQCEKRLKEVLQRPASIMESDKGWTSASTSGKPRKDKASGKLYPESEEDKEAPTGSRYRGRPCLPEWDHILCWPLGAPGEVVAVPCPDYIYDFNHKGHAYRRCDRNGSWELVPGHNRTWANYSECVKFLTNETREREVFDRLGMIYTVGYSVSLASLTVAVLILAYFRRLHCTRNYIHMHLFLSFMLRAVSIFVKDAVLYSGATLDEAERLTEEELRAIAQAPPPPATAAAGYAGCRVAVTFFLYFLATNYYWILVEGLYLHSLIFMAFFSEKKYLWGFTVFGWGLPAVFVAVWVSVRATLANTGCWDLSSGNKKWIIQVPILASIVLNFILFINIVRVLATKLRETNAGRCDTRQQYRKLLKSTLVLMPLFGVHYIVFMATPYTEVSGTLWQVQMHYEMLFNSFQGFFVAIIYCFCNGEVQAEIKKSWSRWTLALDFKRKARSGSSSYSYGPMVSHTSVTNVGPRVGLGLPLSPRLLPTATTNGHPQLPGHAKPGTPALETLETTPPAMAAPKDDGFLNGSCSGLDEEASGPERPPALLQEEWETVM
structure (smiles),measurement,setting,value
S=c1[nH]c2ccccc2s1,Potency,[1],inactive
same,Potency,[2],inactive
same,Potency,[3],inactive
same,Potency,[4],19.3 µM (active)
same,Potency,[5],inactive
COC(=O)c1nc(Cl)c(Cl)nc1N,Potency,[6],3.33 µM (active)
same,Potency,[2],1.33 µM (active)
same,Potency,[3],5.31 µM (active)
same,Potency,[4],2.11 µM (active)
same,Potency,[7],0.668 µM (active)
same,Potency,[5],13.8 µM (active)
Cn1c(=O)c(-c2c(Cl)cccc2Cl)cc2cnc(Nc3ccc(N4CCOCC4)cc3)nc21,outcome,[8],inactive
Nc1cc(-c2ccncc2)c[nH]c1=O,Potency,[1],inactive
same,Potency,[6],inactive
same,Potency,[3],inactive
same,Potency,[4],inactive
same,Potency,[5],inactive
N=C1N=C(N)c2cc3ccccc3cc21,Potency,[6],inactive
same,Potency,[3],24.3 µM (active)
same,Potency,[4],19.3 µM (active)
same,Potency,[5],15.9 µM (active)
Cc1cc2c(cc1Cl)N(C(=O)Nc1ccc(Oc3cccnc3C)nc1)CC2,outcome,[8],inactive
same,Potency,[9],inactive
same,Potency,[10],inactive
CCCCCCCCCCCC(=O)[O][Sn]([CH2]CCC)([CH2]CCC)[O]C(=O)CCCCCCCCCCC,Potency,[1],inactive
same,Potency,[6],inactive
same,Potency,[3],inactive
same,Potency,[4],inactive
same,Potency,[5],inactive
COC(=O)C1=C(C)NC(C)=C(C(=O)OCC(C)=O)C1c1ccccc1[N+](=O)[O-] (stereo unspecified),Potency,[1],inactive
same,Potency,[6],inactive
same,Potency,[7],13.3 µM (active)
Ic1ccc(N2CCN(Cc3c[nH]c4ncccc34)CC2)cc1,Potency,[10],inactive
Cc1c(Nc2ncccc2C(=O)O)cccc1C(F)(F)F,Potency,[1],inactive
same,Potency,[6],inactive
same,Potency,[3],inactive
same,Potency,[4],inactive
same,Potency,[5],inactive
NC(=O)C(c1ccccc1)(c1ccccc1)[C@@H]1CCN(CCc2ccc3c(c2)CCO3)C1,Potency,[1],inactive
same,Potency,[6],inactive
same,Potency,[3],inactive
same,Potency,[4],inactive
same,Potency,[7],inactive
same,Potency,[5],inactive
COc1ccc(C(=O)/C(Cc2cc(OC)c(OC)c(OC)c2)=C(\C(=O)O)c2ccc3c(c2)OCO3)cc1,Potency,[11],inactive
same,Potency,[9],inactive
